Records with an inconclusive call do not appear. The source made the active and inactive calls. The call rests on the fitted dose curve; in most records, active means well fitted curve in the direction sought with a large enough effect in the repeat runs; inconclusive means weak or mixed curves; inactive means no such curve, though single readings can be large; an effect the other way counts as inactive or inconclusive.
Key:
[1] = qHTS assay for identifying genotoxic compounds that show differential cytotoxicity against isogenic chicken DT40 cell lines with known DNA damage response pathways - wild type cell line (AID 743012); further: nearly all actives have a fitted effect of over 60% in size
How it was run: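 Wild-type DT40 cells (300/well) exposed to compounds for 40 hours at 37 C/5% CO2. Viability read by CellTiter-Glo luminescence after 30 min at room temperature.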

[2] = qHTS assay for identifying genotoxic compounds that show differential cytotoxicity against isogenic chicken DT40 cell lines with known DNA damage response pathways - Rev3 mutant cell line (AID 743014); further: nearly all actives have a fitted effect of over 55% in size
[3] = qHTS assay for identifying genotoxic compounds that show differential cytotoxicity against isogenic chicken DT40 cell lines with known DNA damage response pathways - Rad54/Ku70 mutant cell line (AID 743015); further: nearly all actives have a fitted effect of over 60% in size

Measured: Potency
Potency means the concentration at half of the fitted maximal effect.

COC(=O)[C@]12CCC(C)(C)C[C@H]1[C@H]1C(=O)C=C3[C@@]4(C)C=C(C#N)C(=O)C(C)(C)[C@@H]4CC[C@@]3(C)[C@]1(C)CC2
active: [1] 596 nM | [2] 841 nM | [3] 596 nM
